Screening data: PubChem BioAssay, several laboratories
Hits are enriched below; roughly 2% of the tested compounds scored in any of these assays.
MsrA act – activates bovine MsrA enzyme; purified bovine MsrA, absorbance read-out; activation, % at 10.6 µM; actives 0.3% (n = 360,000); in the data active = activation above about 7.5%
MsrA inh – bovine MsrA inhibition; purified bovine MsrA, absorbance read-out; inhibition, % at 15.5 µM; actives 0.75% (n = 360,000); AID 651718; in the data active = inhibition above about 4.5%
PKA-R2B activ – activates the human PKA-R2B holoenzyme complex; P22694+P31323; PKA-R2B holoenzyme dissociation, Cy5-IP20 fluorescence polarization; R2B truncated from residue 108, S112A mutant; 0% DMSO only, 100% 113 µM cGMP; activation, % at 11.4 µM; actives 0.079% (n = 340,000);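 active = activation above a cutoff set at the mean over all compounds plus 3 SD, cut at about 18% in these data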;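 note: higher means more holoenzyme dissociation and a rise in polarization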
Target sequence (P31323 whole entry, looked up, other chains not shown, the tested form may be a part): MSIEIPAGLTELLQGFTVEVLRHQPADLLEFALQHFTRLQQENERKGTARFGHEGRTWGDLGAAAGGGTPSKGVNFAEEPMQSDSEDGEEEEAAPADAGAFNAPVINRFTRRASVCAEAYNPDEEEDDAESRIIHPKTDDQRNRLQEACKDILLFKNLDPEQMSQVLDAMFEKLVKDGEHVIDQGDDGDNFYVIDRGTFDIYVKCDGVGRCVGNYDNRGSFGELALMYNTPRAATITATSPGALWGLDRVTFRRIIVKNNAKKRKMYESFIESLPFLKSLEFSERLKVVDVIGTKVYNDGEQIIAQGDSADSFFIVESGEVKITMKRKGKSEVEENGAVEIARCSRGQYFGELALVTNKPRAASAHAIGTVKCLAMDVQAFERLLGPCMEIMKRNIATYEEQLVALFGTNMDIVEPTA
PKA-R1A activ – activators of PKA-R1A complex | PKA-R1A dissociation, Cy5-IP20 fluorescence polarization; scaled: DMSO 0%, 113 µM cGMP 100% | activation, % at 11.4 µM | actives 0.083% (n = 340,000) | AID 504707;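 active = percent activation above the mean of all tested compounds plus 3 SD, cut at about 19% in these data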;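 note: higher means more PKAc released from R1A so a rise in polarization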
Mot1-301 SUMO – SUMOylation pathway inhibition by Mot1-301 growth rescue | S. cerevisiae Mot1-301 growth rescue, ATP luminescence, 38.5C; percent above DMSO median, 100 means doubled | AID 2716 | actives 1% (n = 320,000) | growth rescue, % at 18.8 µM;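 active = every valid replicate shows activation above 250% relative to neutral control wells; inactive = the rest, any valid replicate at or below 250%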
MsrA activ conf – bovine methionine sulfoxide reductase A activation confirmed; AID 602270; activation, % at 10.6 µM; purified bovine MsrA, absorbance read-out; actives 12% (n = 1,000); shares compounds with MsrA act; in the data active = activation above about 4%;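 note: enzyme coupled to thioredoxin and thioredoxin reductase with NADPH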
A number is an active result; – = inactive; · = not tested or not shown; ! = a repeat was not active.

SMILES | MsrA act | MsrA inh | PKA-R2B activ | PKA-R1A activ | Mot1-301 SUMO | MsrA activ conf
COc1ccccc1OC(=O)c1ccc2nsnc2c1 | 16.4 | – | – | – | – | –
CCCOC(=O)c1ccc(NC(=O)CN(C)Cc2cccs2)cc1 | 9.9 | – | – | – | – | –
O=C(O)c1ccc2nc(-c3ccccc3)c(-c3ccccc3)nc2c1 | – | – | – | – | – | ·
CN1CCCCC(NC(=O)c2cccc([N+](=O)[O-])c2)C1=O (stereo not given) | · | – | · | · | · | ·
O=C(CC[C@H]1O[C@@H](n2cnc3c(NC(=O)c4ccccc4)ncnc32)[C@H](O)[C@@H]1O)NCc1ccc(OC(F)(F)F)cc1 | – | – | · | · | · | ·
CC(C)CCN(C)[C@H]1C[C@H]2c3[nH]c4ccccc4c3CCN2C[C@H]1[C@H](C)O | · | – | · | · | · | ·
CC(C)(C)c1ccc(OCCC(=O)NCC(c2cccs2)N2CCOCC2)cc1 (stereo not given) | 13.5 | – | – | – | – | –
COC(=O)c1ccccc1NC(=S)NC(C)=O | – | – | – | – | – | ·
COC(=O)c1cc2c(c3c4cc(OC)ccc4n(S(=O)(=O)c4ccccc4)c13)C(=O)N(C)C2 | · | – | · | · | · | ·
Cc1ccc(C(=O)Nc2cccc(C(=O)N3CCOCC3)c2)cc1Cl | 21 | – | – | – | – | –
CN(c1ccc(C(=O)NCCSCc2ccco2)cc1)S(C)(=O)=O | – | – | – | – | – | ·
Cc1ccc(C(C(=O)NC(C)(C)C)N(Cc2ccc3c(c2)OCO3)C(=O)c2ccc(CN3CCOCC3)o2)o1 (stereo not given) | – | – | – | – | – | ·
O=C(O)c1cccc(NC2=C(N3CCOCC3)C(=O)c3ccccc3C2=O)c1 | – | – | – | – | – | ·
CC1COc2ccccc2N1C(=O)c1ccc(Cl)cc1 (stereo not given) | 9.0 | – | – | – | – | –
COc1ccc(N2CC(C(=O)OCC(=O)Nc3cc(C)on3)CC2=O)cc1 (stereo not given) | 8.0 | – | – | – | – | –
CCN(CC)C(=O)c1ncn2c1C(=O)NC[C@H]2C | · | – | · | · | · | ·
COc1ccc(S(=O)(=O)N2CCCCC2)cc1NC(=O)C1CC1(Cl)Cl (stereo not given) | – | – | – | – | · | ·
O=C(c1ccccc1C(=O)N1CCN(c2ccccc2F)CC1)N1CCN(c2ccccc2F)CC1 | – | – | – | – | – | ·
CC(=O)NC(Cc1ccccc1C)C(=O)NC1CCN(c2nnnn2-c2ccccc2)CC1 (stereo not given) | 11.6 | – | – | – | – | –
Cc1ccccc1S(=O)(=O)N1CCCc2nc(-c3ccc(Br)cc3)ccc21 | · | – | · | · | · | ·
Cn1c(-c2sccc2OCc2ccc(Cl)cc2Cl)n[nH]c1=S | 17 | – | – | – | – | –
CC(C)C1C(=O)CC(c2ccccc2)NC1c1ccccc1 (stereo not given) | – | – | – | – | – | ·
CC(NC(=S)Nc1c(Br)cccc1OC(F)F)C(C)(C)C (stereo not given) | 9.0 | – | – | – | – | –
O=C(CN1CCN(C(=O)c2ccccc2)CC1)Nc1ccc(Cl)cc1F | – | – | – | – | – | ·
Cc1cccc(NC(=O)c2c(C)cc(=O)oc2C)n1 | 13.7 | – | – | – | – | –
SMILES | MsrA act | MsrA inh | PKA-R2B activ | PKA-R1A activ | Mot1-301 SUMO | MsrA activ conf
O=C(C[n+]1cc(-c2ccccc2)n2c1CCC2)c1cccs1 | 8.9 | – | – | – | – | –
COc1ccc(C2NC(=O)c3ccccc3O2)cc1OC (stereo not given) | – | – | – | – | – | ·
COCCN(CCOC)C(=O)[C@@H](Cc1ccccc1)NC(=O)[C@H]1O[C@@H](n2ccc(N)nc2=O)[C@H](O)[C@@H]1O | · | – | · | · | · | ·
Cc1nnc(Sc2c(N)n(C)c(=O)[nH]c2=O)s1 | 11.5 | – | – | – | – | –
O=C(NCC1CCN(C(=O)C(=O)c2cc3ccccc3o2)CC1)c1ccc2c(c1)OCCCO2 | · | – | · | · | · | ·
Cc1cc(=O)oc(C)c1C(=O)Nc1cccc2ccccc12 | – | – | – | – | – | ·
O=c1cc(CN2CCC(Cc3ccccc3)CC2)nc2sccn12 | – | – | – | – | – | ·
C[C@@H](CSc1ccccc1)CN1CC[C@H](C(C)(C)C)CCC1=O | 8.2 | – | – | – | – | –
CC(C)(O)CN(CCCNC(=S)Nc1ccccc1)C(=S)Nc1ccccc1 | 14 | – | – | – | · | –
CCOC(=O)C1(Cc2ccccc2Cl)CCN(C(=O)c2cnccn2)CC1 | – | – | – | – | – | ·
COc1ccc(CSCC(=O)Nc2ccc(S(=O)(=O)N3CCCCCC3)cc2)cc1 | 8.8 | – | – | – | – | –
CCCN1CCN(C(=O)CS(=O)(=O)Cc2nc(-c3cccc(OC)c3)oc2C)CC1 | 9.3 | – | – | – | – | –
COc1ccc(-c2csc(/C(C#N)=C/Nc3cc4oc5ccccc5c4cc3OC)n2)cc1 | 13 | – | – | – | – | –
COc1ccccc1CCn1cnc(-c2cccc(F)c2)c1CC(C)C | · | – | · | · | · | ·
O=C(CSc1ccc(Cl)cc1)NN=C1CCCCCC1 | 9.0 | – | – | – | – | –
CCOC(=O)c1csc(-c2snnc2C)n1 | 8.0 | – | – | – | – | –
CC(C)n1c(=S)[nH]c2scc(-c3cccs3)c2c1=O | 8.0 | – | – | – | – | –
COc1ccc(C(=O)CSc2nc3ccccc3n2CC(=O)NC(C)(C)C)cc1 | 9.7 | – | – | – | – | –
Nc1ccccc1SC(CC(=O)c1ccccc1)c1ccccc1 (stereo not given) | 7.9 | · | – | – | · | –
COc1ccc(NC(=O)CSCC(=O)N(C)Cc2ccc(Cl)c(Cl)c2)cc1 | 10.7 | – | – | – | – | –
COc1ccc(Cl)cc1NC(=O)CN(C)CC(=O)Nc1ccc(Br)cc1 | 8.9 | – | – | – | – | –
Cc1cc(C)c(S(=O)(=O)N2C[C@H]3CON(C)[C@H]3C[C@H]2c2ccc(-n3ccnc3)cc2)c(C)c1 | · | – | · | · | · | ·
CS(=O)(=O)N(CC(=O)N1CCOCC1)c1cccc(F)c1 | 9.2 | – | – | – | – | –
COc1ccc(N2CCN(C3CCN(S(=O)(=O)c4ccc(F)cc4)CC3)CC2)cc1 | 9.5 | – | – | – | – | –
NC(=O)c1c(N)[nH]c(C(=O)c2ccccc2)c1-c1ccc2c(c1)OCO2 | · | – | · | · | · | ·
O=C(N/N=C/C=C\c1cccc([N+](=O)[O-])c1)c1ccccn1 | – | – | – | – | – | ·
Cc1noc(C)c1S(=O)(=O)N(C)C[C@H]1OCc2cnnn2CCCC(=O)N([C@@H](C)CO)C[C@H]1C | – | – | – | – | · | ·
O=C(COC(=O)c1ccc(Cl)c(S(=O)(=O)N2CCOCC2)c1)Nc1ccc2[nH]c(=O)[nH]c2c1 | – | – | – | – | – | ·
C(=CCSc1ccccn1)CSc1ccccn1 | · | – | · | · | · | ·
